A549 viability = A549 cytotoxicity, counter-screen for Nrf2 inhibitors; Potency, µM (titrated, usually from 46 µM), inactives show at the top dose activity change, negative = cytotoxicity, hits mostly inhibitors; hit rate 0.16% among 390,000; A549 ARE-Fluc cells, CellTiter-Fluor viability, 18-24 h; AID 504648; note: potency is the fitted concentration of half-maximal effect; % is set by controls: 0 for no effect and ±100 for the full control effect
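A549 ARE-Fluc cells in 5% FBS OPTI-MEM, 5000 cells/well, rested 2 h then exposed to compounds in concentration-response for 18-24 h at 37 °C. Viability by CellTiter-Fluor fluorescence (Ex 405/Em 525) after 30 min; luciferase luminescence (BugLite, 15 min, RT) read afterwards.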
Nrf2 ARE act = Nrf2 pathway activation; AREc32 ARE-luciferase reporter (MCF7-derived line), luminescence, 24 h; Potency, µM (top dose mostly 46.1 µM), for the others: at the highest dose activation, usual class: activators; hit rate 0.31% among 410,000; AID 624171; note: potency is the fitted concentration of half-maximal effect; % of control where 0% means no effect; nearly all actives have a fitted effect of over 65% in size
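ARE activation measured as luciferase luminescence (Steady-Glo, 30 min RT) in AREc32_Fluc cells after 24 hr compound exposure at 37 deg C, 5% CO2; cells seeded overnight at 1000/well in OPTI-MEM, 5% FBS.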
Nrf2 block = blocks Nrf2 signaling; Potency, µM (doses to about 46 µM), inactives show top-dose activity change, negative = inhibition, most hits filed as inhibitors; AID 504444; A549 ARE-Fluc reporter, luciferase luminescence, 18-24 h; hit rate 2.1% among 360,000; note: potency is the fitted concentration of half-maximal effect; % is set by controls: 0 for no effect and ±100 for the full control effect; nearly all actives have a fitted effect of over 60% in size
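Reporter: ARE-Fluc in A549. Exposure: 18-24 h, 37 °C, 5% CO2, 5% FBS OPTI-MEM. Readouts: fluorescent cytotoxicity (CellTiter-Fluor), then luminescent Nrf2 signal after BugLite.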
12-LOX inh = blocks human arachidonate 12S-lipoxygenase; hit rate 1.1% among 580,000; Potency, µM (doses to about 108 µM), for the others: at the top dose activity change, negative = inhibition, usual class: inhibitors; purified 12hLO, xylenol orange hydroperoxide absorbance; P18054; note: potency is the fitted concentration of half-maximal effect; % is set by controls: 0 for no effect and ±100 for the full control effect
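Purified human 12hLO at 150 nM in 25 mM Hepes, 0.01% Triton X-100, pH 7.0, preincubated 15 min at room temperature with compound. Reaction started with 40 uM arachidonic acid, 30 min at room temperature. Hydroperoxide measured by Fe-xylenol orange, 573/405 nm absorbance ratio.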
IDH1 R132H inh = inhibitors of human mutant IDH1 R132H | O75874 | IDH1-R132H enzyme, NADPH consumption, diaphorase/resazurin fluorescence | Potency, µM (top dose mostly 76.6 µM), without a hit: at the highest dose activity change, negative = inhibition, actives largely listed as inhibitors | hit rate 0.093% among 390,000 | AID 602179; note: potency is the fitted concentration of half-maximal effect; % is set by controls: 0 for no effect and ±100 for the full control effect; nearly all actives have a fitted effect of over 65% in size
Target sequence (O75874 whole entry R132H, stated change not applied): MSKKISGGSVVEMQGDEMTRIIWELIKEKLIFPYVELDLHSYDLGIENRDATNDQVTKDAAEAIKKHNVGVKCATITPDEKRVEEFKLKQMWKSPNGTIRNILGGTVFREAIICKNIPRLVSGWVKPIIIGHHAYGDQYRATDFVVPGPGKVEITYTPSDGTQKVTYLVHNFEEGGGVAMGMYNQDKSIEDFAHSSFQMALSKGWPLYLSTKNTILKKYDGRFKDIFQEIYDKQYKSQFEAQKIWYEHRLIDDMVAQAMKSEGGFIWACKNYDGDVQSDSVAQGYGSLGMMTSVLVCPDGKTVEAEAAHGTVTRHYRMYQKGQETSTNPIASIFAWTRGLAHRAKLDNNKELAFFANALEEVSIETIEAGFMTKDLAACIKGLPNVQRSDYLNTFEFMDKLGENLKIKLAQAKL
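IDH1-R132H (0.5 ug/mL) preincubated 30 min with compound, then NADPH (0.016 mM) and alpha-KG (2 mM) added; 80 min at RT, pH 7.5. Remaining NADPH coupled via diaphorase/resazurin to fluorescence (540/590 nm); concentration-response curves normalized to no-enzyme control.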
LDHA inh = inhibitors of human lactate dehydrogenase A | P00338 | purified LDHA, NADH/diaphorase-resazurin fluorescence; hits give low values | activity change, % (values are at about 110 or 230 µM) | hit rate 0.15% among 480,000; in the data active = activity change below about -30%; inconclusive = mostly about -25% to -30%;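 note: plate controls were DMSO wells for no effect and wells without enzyme for full effect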
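Remaining NADH was detected by diaphorase (0.133 mg/mL) converting 37 µM resazurin to fluorescent resorufin, read at 0 and 20 minutes. The preceding 5-minute room-temperature reaction used 2 nM LDHA, 0.2 mM sodium pyruvate and 0.06 mM NADH at pH 7.4.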
IDH1 autofl = counter-screen for mutant IDH1 inhibitors: fluorescence interference | Resorufin detection reagent fluorescence interference, cell-free | inhibition of signal, % at 51.2 µM | 750 tested, under 10 active | shares compounds with IDH1 R132H inh;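 note: 0% = wells with normal resorufin and full inhibition = wells lacking resorufin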
IDH1 WT = wild-type IDH1 (human) inhibition counterscreen | shares compounds with IDH1 R132H inh | WT IDH1 enzyme, NADPH diaphorase/resazurin fluorescence | Potency, µM (doses to about 115 µM), for inactives: top-dose activity change, negative = inhibition, actives largely listed as inhibitors | hit rate 9% among 750;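 note: potency is the fitted concentration of half-maximal effect; 0% = full WT IDH1 enzyme control and full inhibition = no enzyme wells; nearly all actives have a fitted effect of over 55% in size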
Target sequence (O75874 whole entry, looked up): as the sequence (O75874 whole entry R132H, stated change not applied) above, with H132R counted along it
mIDH1 confirm = mutant IDH1 (human) inhibition, confirmed; shares compounds with IDH1 R132H inh; IDH1 R132H enzyme, NADPH diaphorase/resazurin fluorescence; Potency, µM (doses to about 76.6 µM), inactives show top-dose activity change, negative = inhibition, hits mostly inhibitors; hit rate 83% among 750; note: potency is the fitted concentration of half-maximal effect; nearly all actives have a fitted effect of over 50% in size
* = called active by the depositor; ? = inconclusive; / = no result given; ! = not confirmed by another sample; [ ] = remark or other dose. The list is not random: actives were taken first. Their share in the collection is about 2.7%. Unless noted, calls come from the whole dose curve; as a rule, active = well fitted curve in the direction sought with a large enough effect; inconclusive = small, poorly fitted or top-dose-only effect, or another doubt; inactive = no such curve, though single readings can be large; an effect the other way counts as inactive or inconclusive.

SMILES	A549 viability	Nrf2 ARE act	Nrf2 block	12-LOX inh	IDH1 R132H inh	LDHA inh	IDH1 autofl	IDH1 WT	mIDH1 confirm
COc1cccc2cc(-c3ccc(OCC(=O)N4CCN(C)CC4)cc3)c(=O)oc12	/	/	/	1.5%	/	5.3	/	/	/
N[C@H](CO)Cc1ccccc1	-3.6%	-0.6%	-7.3%	22.6%	-4.6%	-16.6	/	/	/
COc1ccccc1-n1c(-c2ccccc2)nc2ccccc2c1=O	-16.2%	2.4%	-9.0%	0.0%	6.3%	-1.1	/	/	/
OCC1CN2CCCCC2CN1 (stereo not given)	/	/	/	48.4%[365 µM]	/	/	/	/	/
CCOc1ccccc1Oc1coc2cc(OC(=O)N(C)C)ccc2c1=O	-7.4%	4.4%	7.7%	0.0%	1.5%	-2.2	/	/	/
COc1ccc(-c2c3c(=O)n(C)c(=O)n(C)c3c3n2-c2ccccc2NC3c2ccccc2OC)cc1 (stereo not given)	7.5%	-0.9%	-0.2%	15.5%	44.7µM*	1.5	0.2	2.9%	6.31µM*
CCOc1ccccc1Oc1coc2cc(OC(=O)c3ccco3)ccc2c1=O	-0.1%[1.84 µM]	1.1%	?	-4.1%	?	-13.1	-9.2	1.3%	28.2µM*
Cn1c(=O)c2c(-c3ccccc3)n3c(c2n(C)c1=O)C(c1cc(Cl)ccc1O)Nc1ccccc1-3 (stereo not given)	3.2%	4.6%	-9.9%	-19.6%	39.8µM*	-2.4	-4.2	5.1%	14.1µM*
COc1ccc(NC(=O)N2[C@H]3CC[C@@H]2c2cncnc2C3)cc1F	/	/	/	2.6%	/	/	/	/	/
Cc1nc2cc(C(F)(F)F)ccc2n1C1CCN(Cc2nnnn2Cc2cccs2)CC1	-5.2%	0.0%	?	33.5%	-10.6%	1.2	/	/	/
O=C(NCc1cccnc1)Nc1ccccc1Cl	4.9%	-0.2%	4.6%	-1.4%	-4.9%	-1.7	/	/	/
CN1C(=O)/C(=C\c2ccc(N3CCCCCC3)cc2)C(=O)NC1=S	-9.9%	-0.7%	-1.8%	0.0%	46.5µM*	-2.4	-12.3	-3.9%	22.4µM*
Clc1ccc(C(c2ccc(Cl)cc2)n2cc[n+](CC(OCc3ccc(Cl)cc3Cl)c3ccc(Cl)cc3Cl)c2)cc1 (stereo not given)	?	-3.0%	?	38.5µM*!	17.8µM*	-7.7	-8.4	?	7.94µM*
Cc1nc2cc(C(F)(F)F)ccc2n1C1CCN(Cc2nnnn2Cc2ccc3c(c2)OCO3)CC1	3.0%	-0.6%	?	?	?	-3.3	-3.9	14.0%	15.8µM*
COC(=O)C1=C(C)NC(=S)NC1c1ccc(N(CCCl)CCCl)cc1Cl (stereo not given)	-17.7%	0.2%	?	35.5µM*	?	1.7	5.1	2.2%	11.2µM*
CCOc1ccc(C2CC(c3c(O)n(C)c(=O)n(C)c3=O)=NN2)cc1 (stereo not given)	0.0%	0.2%	-29.8%	2.4%	20.4%	-6.7	/	/	/
CN1Cc2ccccc2-n2ccnc2C12CCN(C(=O)c1ccn[nH]1)CC2	/	/	/	64.8%	/	/	/	/	/
Cc1cc(C)nc(SC(Cl)(Cl)Cl)n1	/	/	/	?	/	-0.9	/	/	/
Cc1ccc(C[n+]2c(-c3ccc(C)cc3)cc(-c3ccc(C)cc3)cc2-c2ccc(C)cc2)cc1	18.4µM*	-3.5%	5.17µM*	/	39.8µM*	-0.9	-0.3	11.9%	22.4µM*
O=C(O)CSCC(=O)N(Cc1ccccc1)c1nc(-c2ccccc2)c(-c2ccccc2)s1	-0.4%	-0.4%	?	?	?	-1.5	3.5	4.6%	39.8µM*
CCOc1ccc(C2c3c(-c4ccccc4O)n[nH]c3C(=O)N2Cc2ccncc2)cc1 (stereo not given)	-1.7%	0.5%	-8.1%	-23.9%	?	-5.1	-4.6	1.0%	39.8µM*
